Source: PubChem BioAssay AID2158 (National Center for Advancing Translational Sciences (NCATS), 2009)
Where “and” joins values, the source holds several entries; their conditions need not be identical. Equal entries are not always repeated. Records with an inconclusive call do not appear. Calls of active or inactive are those of the source. Calls follow the shape of the dose curve; as a rule, active = well fitted inhibition curve with a large enough effect; inconclusive = small, poorly fitted or top-dose-only effect; inactive = no such curve, though single readings can be large or run the other way.

molecular target: Cruzipain (Trypanosoma cruzi) (UniProt P25779); test: Confirmation qHTS Assay for Inhibitors of Cruzain; conditions: purified cruzain, Z-FR-AMC fluorescence, 0.01% Triton; also: nearly all actives have a fitted effect of over 40% in size;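 as to activity change, negative = inhibition: plate controls were uninhibited enzyme control for no effect and buffer wells lacking enzyme for full effect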
Procedure, shortened: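 Reaction progress from the 60 s rise in AMC fluorescence (ex 360, em 450 nm) after adding 2 uM Z-FR-AMC. Before this, 1.5 nM cruzain sat 15 min at room temperature with compound in pH 5.5 acetate buffer with 5 mM DTT and 0.01% Triton X-100.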
Potency is read from the fitted curve at half-maximal effect.

Cruzipain (Trypanosoma cruzi), sequence (P25779 123-467 limits assumed): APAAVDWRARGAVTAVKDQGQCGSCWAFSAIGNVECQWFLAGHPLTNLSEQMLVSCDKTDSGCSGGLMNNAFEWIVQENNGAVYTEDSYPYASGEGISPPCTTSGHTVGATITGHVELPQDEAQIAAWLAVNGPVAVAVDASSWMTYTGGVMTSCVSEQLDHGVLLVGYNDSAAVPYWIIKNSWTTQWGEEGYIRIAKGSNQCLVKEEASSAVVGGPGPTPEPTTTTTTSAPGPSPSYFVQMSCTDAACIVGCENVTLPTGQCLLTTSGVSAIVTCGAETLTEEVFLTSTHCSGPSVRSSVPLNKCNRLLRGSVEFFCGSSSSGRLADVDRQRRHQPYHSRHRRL

| SMILES | Potency | activity change, negative = inhibition |
| --- | --- | --- |
| COc1ccc(OCCCn2c(CCNC(=O)C3CCCCC3)nc3ccccc32)cc1 | 1.41 µM (active) | – |
| CCc1ccc(C(=O)COC(=O)CNC(=O)COc2ccccc2)cc1 | – | 35.9% (inactive) |
| CC(C)(C)OC(=O)NCC(=O)NNC(=O)c1cc2ccccc2[nH]1 | – | -2.11% (inactive) |
| O=C(NC1CCCC1)c1ccc2nc(-c3ccco3)c(-c3ccco3)nc2c1 | 8.91 µM (active) | – |
| OCCN(CCO)c1ccc(C(c2ccccc2Cl)c2ccc(N(CCO)CCO)cc2Cl)c(Cl)c1 | – | -15.5% (inactive) |
| Cc1ccc(C)c(-c2csc(-c3c(N)c(C(=O)c4ccc5c(c4)OCO5)n4ccccc34)n2)c1 | – | -1.82% (inactive) |
| N#Cc1nc(NCC(F)F)nc(Nc2cc(F)cc(F)c2)n1 | 0.0251 µM (active) | – |
| Cc1ccc(-c2c3c(=O)n(C)c(=O)n(C)c3cn2-n2cnnc2)cc1 | 25.1 µM (active) | – |
| Cc1ccc2[nH]c(=O)c(NC(N)=S)nc2c1 | – | -16.5% (inactive) |
| N#Cc1nc(N2CCOCC2)nc(N2CCOCC2)n1 | 3.55 µM (active) and 5.01 µM (active) | – |
| Cc1ccc(S(=O)(=O)NCC(=O)OCC(=O)Nc2ncc(Cl)cc2Cl)cc1 | – | -50.6% (inactive) |
| COc1cccc(CNC(=O)c2ccc3c(c2)N(Cc2ccc(F)cc2Cl)C(=O)c2ccccc2S3)c1 | – | 2.24% (inactive) |
| Cc1ccccc1C(=O)NCC(=O)OC(C(=O)Nc1cc(C(F)(F)F)ccc1Cl)c1ccccc1 (stereo not drawn) | 12.6 µM (active) | – |
| Cc1cc(=O)oc2cc(OCC(=O)N3CCOCC3)ccc12 | 8.91 µM (active) | – |
| N#Cc1nc(Nc2cccc(-c3ccccc3)c2)nc(NC2CCCC2)n1 | 2.24 µM (active) | – |
| N#Cc1nc(Nc2cc(F)cc(F)c2)c2ncn(CC(F)F)c2n1 | 0.01 µM (active) | – |
| O=C(CNC(=O)Cc1ccccc1)NCC(=O)OCC(=O)c1cccc2ccccc12 | – | -13% (inactive) |
| O=C(COC(=O)CNC(=O)c1ccccc1Cl)Nc1cc(C(F)(F)F)ccc1Cl | 3.55 µM (active) | – |
| COc1ccccc1CCNC(=O)CNC(=O)c1ccc2ccccc2c1 | – | -7.19% (inactive) |

| SMILES | Potency | activity change, negative = inhibition |
| --- | --- | --- |
| CCNc1nc(C#N)nc(N2CCOCC2)n1 | 10 µM (active) | – |
| CNC(=O)c1ccc2nc(-c3cccc(C)c3)c(-c3cccc(C)c3)nc2c1 | – | -24.1% (inactive) |
| O=C(CNC(=O)c1ccc(Cl)cc1)OC(C(=O)Nc1cc(C(F)(F)F)ccc1Cl)c1ccccc1 (stereo not drawn) | 10 µM (active) | – |
| CCC(C)[C@@H](NC(=O)OC(C)(C)C)c1nnc(S(=O)(=O)Cc2cccc(C)c2)o1 (stereo partly drawn) | 14.1 µM (active) | – |
| CNc1oc(Cc2ccccc2)nc1S(=O)(=O)c1ccccc1 | 7.08 µM (active) | – |
| CC(C)(C)OC(=O)Cc1nnc(CNC(=O)c2ccccc2)s1 | – | -0.719% (inactive) |
| CCOc1ccc(CN2C(=O)c3ccccc3Sc3ccc(C(=O)NCc4ccc5c(c4)OCO5)cc32)cc1 | – | 6.89% (inactive) |
| CCOc1nc(C#N)nc(N2CCCCC2)n1 | 2.51 µM (active) and 3.55 µM (active) | – |
| Cc1csc(N/N=C/c2ccc(O)c([N+](=O)[O-])c2)n1 | – | -63.9% (inactive) |
| O=C(CNC(=O)c1ccccc1)OC(CCc1ccccc1)C(=O)Nc1cc(C(F)(F)F)ccc1Cl (stereo not drawn) | 7.94 µM (active) | – |
| O=C(NNC(=O)c1cc2ccccc2[nH]1)OCc1ccccc1 | – | 2.31% (inactive) |
| O=C(CNC(=O)c1ccc2n[nH]nc2c1)OC(C(=O)Nc1cc(C(F)(F)F)ccc1Cl)c1ccccc1 (stereo not drawn) | 14.1 µM (active) | – |
| c1ccc(CNCc2nnc(-c3cc4ccccc4[nH]3)o2)cc1 | – | -1.64% (inactive) |
| N#Cc1nc(NC2CCCC2)c2ncn(-c3cc(F)cc(F)c3)c2n1 | 0.316 µM (active) | – |
| CCCN(CCC)c1nc(C#N)nc(N(CCC)CCC)n1 | 3.55 µM (active) | – |
| Nc1ccc2c(c1)C(=O)C(=O)c1ccccc1-2 | – | -54.3% (inactive) |
| N#Cc1nc(Nc2cc(Cl)cc(Cl)c2)nc(NC2CCCC2)n1 | 0.398 µM (active) | – |
| O=C(CNC(=O)c1cccc(Cl)c1)OC(C(=O)Nc1cc(C(F)(F)F)ccc1Cl)c1ccccc1 (stereo not drawn) | 12.6 µM (active) | – |
